Measured values as given in the supplement of paper PMC7858590.

Test system: human monocyte-derived macrophages (polarized)
Assay: cell shape (eccentricity) Z-score vs DMSO control; higher = more elongated, M2-like morphology
Details: 5 µM; 24 h; macrophage state: M1-polarized (IFNg + TNFa), cytokines present during treatment
Method: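 Primary-screen hits were rescreened on polarized hMDMs with the differentiating cytokines (IL-4 + IL-13 or IFNg + TNFa) kept in the medium during treatment with compound at 5 uM for 24 h. The eccentricity Z-score vs DMSO wells is averaged over experiments.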

| SMILES | cell shape (Z-score) |
| --- | --- |
| Cc1c(NC(=O)c2cccnc2)c(=O)n(-c2ccccc2)n1C | 1.43 |
| CC(C)(C)OC(=O)Nc1ccc(-c2cc(C(=O)NCCCCCCC(=O)NO)no2)cc1 | -0.14 |
| N#CCNC(=O)c1ccc(-c2ccnc(Nc3ccc(N4CCOCC4)cc3)n2)cc1 | 22.9 |
| CN(C)CCC=C1c2ccccc2COc2ccccc21 | -7.17 |
| O=C(Nc1ccncc1)c1cc([N+](=O)[O-])ccc1Cl | 5.38 |
| Cc1ccc2c(=O)c3ccccc3n(CCCN)c2c1C | -0.216 |
| CNC(=O)c1cc(Oc2ccc(NC(=O)Nc3ccc(Cl)c(C(F)(F)F)c3)c(F)c2)ccn1 | 12.1 |
| COc1c(OC)c(O)c2c(=O)c(O)c(-c3ccccc3)oc2c1OC | 5.45 |
| C=CCn1c(=O)c2cnc(Nc3ccc(N4CCN(C)CC4)cc3)nc2n1-c1cccc(C(C)(C)O)n1 | 5.45 |
| CC(C)(C)c1nc(-c2cccc(NS(=O)(=O)c3c(F)cccc3F)c2F)c(-c2ccnc(N)n2)s1 | -2.77 |
| CC(N)C(=O)OC(C)(C)Cc1ccc(Cl)cc1 (stereo not given) | -2.3 |
| COc1ccc2oc(-c3ccccc3OC)cc(=O)c2c1 | 0.285 |
| CC1C(=O)C(=O)[C@@H]2O[C@@H]2C1=O (stereo not given in full) | -0.0615 |
| N#Cc1ccc(COC[C@H]2O[C@@H](n3c(NCc4ccc(Cl)c(Cl)c4)nc4c(N)ncnc43)[C@H](O)[C@@H]2O)cc1 | -3.47 |
| COc1ccc(-c2cc(=O)c3c(O)cc(O)cc3o2)cc1O | 3.77 |
| COc1nccnc1NS(=O)(=O)c1ccc(NC(=O)/C=C/c2ccc([N+](=O)[O-])s2)cc1 | -4.64 |
| CCCCCCCCCc1ccc(OCCOCCOCCOCCOCCOCCOCCOCCOCCO)cc1 | 5.89 |
| Clc1ccc(C(Cn2ccnc2)OCc2ccsc2Cl)c(Cl)c1 (stereo not given) | -4.98 |
| C=CC(=O)N1CCC[C@@H](n2nc(-c3ccc(Oc4ccccc4)cc3)c3c(N)ncnc32)C1 | 6.69 |
| Cc1nn(C)c2nc(NNC(=O)Nc3cc(Cl)nc(Cl)c3)cc(C(C)C)c12 | 7.42 |
| CC(C)c1ccccc1Cc1cc(C(=O)Nc2ccc(S(=O)(=O)c3ccccc3C(C)(C)C)cc2)c(O)c(O)c1O | -2.24 |
| C=C1C(=O)O[C@H]2C3=C(C)C[C@H](OC(C)=O)C[C@]3(C)CC[C@@H]12 | -1.91 |

Same assay, conditions: 5 µM; 24 h; macrophage state: M2-polarized (IL-4 + IL-13), cytokines present during treatment

| SMILES | cell shape (Z-score) |
| --- | --- |
| CC(=O)Oc1cc2c(c(C)c1OC(C)=O)CC=C1[C@@]2(C)CC[C@@]2(C)C3C[C@](C)(C(=O)O)CC[C@]3(C)CC[C@]12C (stereo not given in full) | -0.297 |
| CN(C)CCC=C1c2ccccc2COc2ccccc21 | -5.83 |
| O=C(Nc1ccc([N+](=O)[O-])cc1O)Nc1ccccc1Br | -12.2 |
| COc1cc2c(cc1-c1coc3c4c(ccc3c1=O)OC(C)(C)C=C4)OCO2 | -5.25 |
| CCN(CCCCOC(=O)c1ccc(OC)c(OC)c1)C(C)Cc1ccc(OC)cc1 (stereo not given) | -4.84 |
| CCCSc1ccc2[nH]c(NC(=O)OC)nc2c1 | -6.38 |
| Cc1cc(CC(C)CC(C)(C)C)n(O)c(=O)c1 (stereo not given) | 0.506 |
| COC(=O)Nc1nc2ccc(SC(C)C)cc2[nH]1 | 0.135 |
| CCCC[C@@H](O)c1cc(OC)cc(=O)o1 | -3.33 |
| O=C(O)Cc1nn(Cc2ccc(Br)cc2F)c(=O)c2ccccc12 | -1.61 |
| CCCCCCCCc1ccc(CCC(N)(CO)CO)cc1 | -15.5 |
| O=C(Nc1nc2ccc(NC(=O)C34CC5CC(CC(C5)C3)C4)cc2s1)c1ccccc1 | -6.86 |
| C[C@H]1CN([C@@H](C)CO)S(=O)(=O)c2ccc(C#Cc3ccncc3)cc2O[C@@H]1CN(C)C(=O)Nc1ccc2c(c1)OCO2 | 5.87 |
| O=c1nc2ccccc2c2n1CC(CN1CCN(c3ccccc3)CC1)N2 (stereo not given) | -1.27 |
| C=C(C(=O)O)[C@@H]1CC[C@@]2(C)CC[C@H](O)[C@@]2(C(C)=O)C1 | -6.45 |
| COc1ccc(C[C@H](N)C(=O)N[C@H]2[C@@H](O)[C@H](n3cnc4c(N(C)C)ncnc43)O[C@@H]2CO)cc1 | -12.5 |
| O=C1c2c(O)ccc(O)c2C(=O)c2c(NCCNCCO)ccc(NCCNCCO)c21 | -1.14 |
| CC(=O)OCCNC(=O)c1cccnc1 | 2.01 |
